A selection: hits, their analogues and other compounds. The true share with any hit is near 5%.
AI-2 QS mod – Vibrio harveyi AI-2 quorum sensing modulators, primary screen, JMH597 strain, luminescence/OD600 ratio | Vibrio harveyi JMH597 AI-2 luminescence/OD600 ratio, 9 h; stronger effect = lower value; strain lacks LuxN and CqsS sensors; 0 = neutral-control median | activity change, % at 7.5 µM | 300,000 tested, 0.4% active | AID 2094, 2009; in the data active means activity change below about -75%, passing the limit was not always enough;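 further: luminescence divided by OD600 gain over 9 h not by final OD600 alone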
ALR H2O2 inh – inhibitors of human ALR sulfhydryl oxidase, primary screen, biochemical, H2O2 detection, HRP-luminol luminescence, single point; purified ALR, DTT oxidation; inhibition, % (test concentration not listed); 290,000 tested, 3.8% active; AID 485317, 2010;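 active means mean replicate inhibition above about 79%, with every replicate also reaching it, limit read from the data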
Target sequence (P55789 whole entry, looked up): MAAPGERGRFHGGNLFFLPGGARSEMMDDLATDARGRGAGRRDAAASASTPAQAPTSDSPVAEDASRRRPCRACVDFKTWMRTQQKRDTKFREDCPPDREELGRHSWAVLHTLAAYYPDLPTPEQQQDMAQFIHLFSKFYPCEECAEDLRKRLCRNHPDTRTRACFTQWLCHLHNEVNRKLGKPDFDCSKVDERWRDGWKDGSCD
PREPL inhibitor – PREPL enzyme inhibitors, primary screen, biochemical, fluorescence polarization; AID 2751, 2010; 320,000 tested, 0.68% active; recombinant PREPL, fluorescence polarization activity-based probe; inhibition, % at 5.96 µM; in the data active means inhibition above about 43%;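 further: 0% = enzyme with DMSO and 100% = wells lacking enzyme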
CHT PAM – CHT positive allosteric modulators, primary screen, cell-based, membrane potential dye, choline EC20; High affinity choline transporter 1 (Homo sapiens), Q9GZV3; CHT-expressing cells; stronger effect = higher value; LV-AA mutant CHT in HEK293 cells; B-score at 10 µM; 310,000 tested, 0.49% active; AID 488977, 2010;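 active means initial fluorescence not abnormally high and integrated response B-score, plate-corrected, over 3 SD above library mean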
CHT inh – inhibitors of human choline transporter CHT | High affinity choline transporter 1 (Homo sapiens), Q9GZV3 | B-score at 10 µM | AID 488975, 2010 | CHT-expressing cells, membrane potential dye, choline response; stronger effect = lower value | 310,000 tested, 0.86% active;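 active means B-score over 3 SD under the library average, and starting fluorescence ratio not unusually high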;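 further: choline stimulus applied at its EC90 after an EC20 pre-addition; B-score computed on integrated fluorescence ratio after choline addition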
The depositor's hits bear a star; i = inactive; ? = inconclusive; . = no result shown.

SMILES	AI-2 QS mod	ALR H2O2 inh	PREPL inhibitor	CHT PAM	CHT inh
COc1cccc(SCc2noc(C(=O)NC(C)C)c2C(=O)NC(C)C)c1	16	16	-4	i	i
O=[N+]([O-])c1cccc(N/N=C/c2cccc(O)c2O)c1	19	100*	27	i	i
Cc1cccc(N2CCN(C(=O)CCN3C(=O)C4C5C=CC(C5)C4C3=O)CC2C)c1 (centres undefined)	7	84*	2	i	i
O=C(CSc1nc2ccccc2s1)Nn1cnnc1	38	99*	-4	i	i
Cc1ccc(C(=O)OCC(=O)c2c[nH]c3ccccc23)cc1NC(=O)c1ccco1	6	-5	-8	i	i
CCCc1[nH]c2ccc(C#N)cc2c1CCC	20	97*	7	i	i
COc1ccc(-c2nc(CS(=O)CC(=O)NC(C)CCc3ccccc3)c(C)o2)cc1OC (centres undefined)	.	99*	-11	i	i
Cc1ccc2[nH]c(C(=O)N/N=C/c3ccccc3C(=O)O)c(-c3ccccc3)c2c1	23	.	16	i	i
CNS(=O)(=O)c1cccc(C(=O)OCC(=O)N2CC(C)OC(C)C2)c1 (centres undefined)	18	-1	2	i	i
O=C(COC(=O)c1cc(-c2ccc(Cl)s2)nc2ccccc12)NCc1ccco1	8	92*	-5	i	i
CCCCOc1ccc(-c2nc(=S)[nH][nH]2)cc1	-89*	99*	9	i	i
O=c1c(Cl)c(O)c2cccc3c4ccccc4n1c23	97	99*	-7	i	i
CC/C(=N\O)c1ccc(O)c(OC)c1	19	99*	-10	i	i
Cc1cc(F)ccc1S(=O)(=O)N1CCCOC1CNC(=O)C(=O)NCc1ccccn1 (centres undefined)	8	-4	2	i	i
Cc1cccc(-n2c(CCn3nc(C)c([N+](=O)[O-])c3C)n[nH]c2=S)c1	10	92*	3	i	i
CC(=O)Nc1ccc(NC2CCCCC2NS(=O)(=O)c2ccccc2)cc1 (centres undefined)	20	99*	2	i	i
OCC1(CO)COC(c2ccccc2)=N1	14	-15	-4	i	i
CN(C)C=Nc1ccc2nc3c(cc2c1)[nH]c1ccccc13	6	6	19	i	i
COc1cccc(NC(=O)CSc2nnc(Cc3ccc(C)cc3)c(=O)n2N)c1	-20	99*	-5	i	i
COc1cc(/C=C2/C(=O)NN(c3ccc(Cl)cc3)C2=O)cc(OC)c1O	21	19	-4	i	i
c1cncc(-c2nc(N3CCOCC3)c3c4c(sc3n2)CCC4)c1	10	51	5	i	i
Cn1c(CCN2CCCCC2)nc2cc(NC(=O)COc3ccc(Cl)cc3)ccc21	17	0	35	i	i
Cc1ccc(NC(=O)NC(=O)CN2CCN(c3ccc(O)cc3)CC2)c(C)c1	.	99*	22	i	i
CCOC(=O)c1ccc(NC(=O)c2nc(S(=O)(=O)Cc3ccccc3)ncc2Cl)cc1	25	-3	-3	i	i
CCN(CC)c1cccc(OC2=NS(=O)(=O)c3ccccc32)c1	0	99*	20	i	i
SMILES	AI-2 QS mod	ALR H2O2 inh	PREPL inhibitor	CHT PAM	CHT inh
N#CCCN(C(=O)CSc1ccc2c(c1)OCCO2)c1ccc(F)cc1	-22	98*	17	i	i
COc1ccccc1CNCc1cc(Br)ccc1OC	15	-1	2	i	i
Cc1ccc(C(=O)O/N=C(\c2ccccc2)c2ccncc2)cc1	25	-2	88*	i	i
COc1cc2cccc(OC)c(=O)c2c(O)c1OC	-3	.	13	i	i
COc1cc(/C=N/NC(=O)c2cccc([N+](=O)[O-])c2)cc(OC)c1O	26	98*	11	i	i
Nc1nnc(N2CCCCC2)s1	10	91*	23	i	i
O=[N+]([O-])c1cc(Cl)c2cccnc2c1O	?	-3	19	i	i
CN(Cc1ccco1)C(=O)C(Cc1ccccc1)NS(=O)(=O)c1ccc2c(c1)CCC(=O)N2 (centres undefined)	12	78*	4	i	i
CC(C)Cc1nnc(NC(=O)CSc2nc(O)c(-c3ccccc3)c(=O)[nH]2)s1	26	68	11	i	i
CN(CC(=O)Nc1cccc(F)c1)C(=O)CCc1nc2sc3c(c2c(=O)[nH]1)CCCC3	6	91*	12	i	i
COc1cccc(Nc2ccc(N3CCCCC3)cc2)c1OC	.	100*	21	.	.
Cc1ccc(NCc2ccccc2O)c(C)c1	1	?	2	i	i
c1ccc(-c2cn3c(n2)-c2ccccc2C3)cc1	5	95*	-6	i	i
CCN(CC)c1ccc(S(=O)(=O)N2CCOCC2)cc1NC(=O)CN1C(=O)NC2(CCC(C)CC2)C1=O (centres undefined)	24	-18	2	i	i
O=C(NCC[C@@H]1C[C@@H]2C=C[C@H]1C2)c1cc(COc2ccc(F)cc2F)on1	32	.	13	i	i
Oc1ccc(N=Nc2ccc(Br)cc2)c(O)c1	2	99*	17	i	i
CCCN1C(=O)S/C(=C\c2ccc(N3CCOCC3)o2)C1=O	12	86*	4	i	i
O=C(COC(=O)c1ccccc1Cl)NC1CCCCCC1	.	58	23	.	.
Nc1ccc(C23CC4CC(CC(CO)(C4)C2)C3)cc1	22	93*	5	i	i
Cc1nc2c(-c3ccc(F)cc3)c(C)nn2c(N2CCOCC2)c1C	10	-5	-2	i	i
Cc1c(C(=O)c2ccc(F)cc2F)c2ccccn2c1CCC#N	-7	.	20	i	i
CCCOc1ccc(C(=O)CCC(=O)OCC(=O)N(C)c2c(N)n(Cc3ccccc3)c(=O)[nH]c2=O)cc1	31	-9	-10	i	i
COc1ccccc1N1CCN(C(=O)c2ccc(-c3ccc(Cl)cc3)o2)CC1	.	-1	16	.	.
CCOc1ccc(OCC(=O)OCC(=O)NCC2CCCO2)cc1 (centres undefined)	.	13	12	.	.
Cc1nc(NC(=O)CSc2nnnn2C)sc1C	10	-2	2	i	i
O=C(CSC1=NCCS1)Nc1cccc2ccccc12	2	98*	-11	i	i
COc1ccc(NC(=O)COC(=O)C2CCC2)cc1Cl	10	-5	-9	i	i

High-throughput results deposited in PubChem BioAssay by several laboratories.
